Test results: PubChem BioAssay AID2284323 (EPA ToxCast)
Activity calls are given as the source filed them. Rule for the calls: active = hit-call score of the fitted dose curve at least 0.9, where 1 is the maximum; inactive = score below 0.9.

Test system: NCBI gene 447152
Assay: CCTE_GLTED_xIYD: CCTE's Xenopus Iodotyrosine Deiodinase (xIYD) Inhibition Assay, Great Lakes Toxicology and Ecology Division (GLTED) Lab
Experimental: CCTE_GLTED_xIYD is a cell-free, single-readout assay that uses Xenopus (frog) iodotyrosine deiodinase (xIYD) enzyme from liver microsomes. Assay is based on iodide release measured by the Sandell-Kolthoff method and is run in 96-well plate format with assay plates run in triplicate (n=3) with measurements taken at 3 hours after chemical dosing. Platewise-normalization was used based on positive control (3-Nitro-L-tyrosine, MNT) and negative/solvent controls (DMSO, NaOH).CCTE_GLTED_xIYD is the assay component measured from the CCTE_GLTED_xIYD assay. It measures substrate involved in regulation of catalytic activity using spectrophotometry. The assay measures the deiodination activity of Xenopus (frog) IYD on the substrate monoiodotyrosine (MIT). After 3h incubation of substrate, enzyme, and test chemical, the components are applied to a 96-well Dowex column. Free iodide is not retained by the column and is separated from interfering assay components. The free iodide is measured by the Sandell-Kolthoff reaction in which the rate of reduction of cerium (Ce+4 to Ce+3) by arsenic (As+3 to As+5) is increased by the presence of iodide. This is observed as the loss of yellow color in the reaction and the quantified by the change in absorbance at 420 nm. The change in reaction rate is proportional to the amount of iodide present.Data from the assay component CCTE_GLTED_xIYD was analyzed at the assay endpoint CCTE_GLTED_xIYD in the positive analysis fitting direction relative to DMSO as the negative control and baseline of activity. Using a type of enzyme reporter, loss-of-signal activity can be used to understand iodotyrosine deiodinase activity. To generalize the intended target to other relatable targets, this assay endpoint is annotated to the 'dehalogenase' intended target family, where the subfamily is 'iodotyrosine deiodinase'.
Human transthyretin (TTR) assay, developed at Great Lakes Toxicology and Ecology Division (GLTED) within the EPA's Center for Computational Toxicology and Exposure (CCTE), is designed to test the chemicals' ability to displace T4 from the TTR protein. TTR (0.125uM) is incubated in presence of test chemical for 2 hours during which disrupting chemicals displace ANSA from the TTR protein. Results read fluorescence at 380 excitation and 475 emission.

Row | Structure (SMILES) | outcome | AC50
1 | O=C(O)CCC(F)(F)C(F)(F)C(F)(F)C(F)(F)C(F)(F)C(F)(F)C(F)(F)F | inactive | 
2 | O=C(Cl)C(F)(F)C(F)(F)C(F)(F)C(F)(F)C(F)(F)C(F)(F)C(F)(F)C(F)(F)F | inactive | 
3 | O=C(O)C(F)(F)C(F)(F)C(F)(F)C(F)(F)C(F)(F)C(F)(F)C(F)(F)C(F)(F)C(F)(F)C(F)F |  | 64.2 µM (active)
4 | O=C(O)C(F)(F)OC(F)(F)C(F)(F)OC(F)(F)C(F)(F)OC(F)(F)C(F)(F)C(F)(F)C(F)(F)F |  | 93.8 µM (active)
5 | O=S(=O)(O)C(F)(F)C(F)(F)C(F)(F)C(F)(F)C(F)(F)C(F)(F)C(F)(F)F |  | 19.8 µM (active)
6 | O=P(O)(O)CCC(F)(F)C(F)(F)C(F)(F)C(F)(F)C(F)(F)C(F)(F)C(F)(F)C(F)(F)F |  | 65.4 µM (active)
7 | O=C(O)C(F)(F)C(F)(F)C(F)(F)C(F)(F)C(F)(F)C(F)(F)C(F)(F)C(F)(F)Cl |  | 38.9 µM (active)
8 | O=S(=O)(Cl)C(F)(F)C(F)(F)C(F)(F)C(F)(F)C(F)(F)C(F)(F)C(F)(F)C(F)(F)F | inactive | 
9 | N[C@@H](Cc1ccc(O)c([N+](=O)[O-])c1)C(=O)O |  | 0.113 µM (active)
